KB-3-1 cytotox: KB-3-1 parental cell cytotoxicity; AID 1347075; actives 1.4% (n = 400,000); KB-3-1 viability, CellTiter-Glo ATP luminescence, 72 h; Potency, µM (top dose mostly 46.1 µM), actives largely listed as cytotoxic; also: nearly all actives have a fitted effect of over 60% in size
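Cytotoxicity in the drug-sensitive parental line KB-3-1 was scored as loss of CellTiter-Glo luminescence following 72 h incubation with compound. Values come from curve fitting of normalized concentration-response data.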
KB-V1 MDR tox: kills drug-selected multidrug resistant KB-V1 cells | Potency, µM (doses to about 46.1 µM), hits mostly cytotoxic | actives 3.4% (n = 400,000) | AID 1347076 | KB-V1 MDR cells viability, CellTiter-Glo, 72 h; also: nearly all actives have a fitted effect of over 60% in size
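Cytotoxicity toward P-gp-expressing KB-V1 cells was determined as loss of CellTiter-Glo luminescence after 72 h at 37 degrees C. Compounds were tested in quantitative HTS format across a concentration range, with curves fitted to normalized data.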
DT40 TDP1 CPT: growth inhibition of DT40 Tdp1-/-;hTDP1 cells with camptothecin (screen for TDP1 inhibitors) | chicken DT40 Tdp1-/-;hTDP1 cells + 20 nM CPT, ATP luminescence, 48 h | Potency, µM (highest dose often 46.2 µM), for inactives: at the highest dose activity change, negative = growth inhibition, hits mostly inhibitors | actives 12% (n = 420,000); also: nearly all actives have a fitted effect of over 55% in size
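Chicken DT40 Tdp1-/- cells stably complemented with human TDP1 were seeded at 400 cells/well in medium containing 20 nM camptothecin, exposed to pin-transferred compounds, and grown at 37 °C for at least 48 hr. Viability was read as ATP luminescence.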
HT1080NT lethal: kills 2HG-producing HT-1080-NT fibrosarcoma cells. AID 686970. Potency, µM (series often up to 46.1 µM), inactives show at the highest dose activity, negative = less viability, hits mostly cytotoxic. HT-1080-NT fibrosarcoma viability, CellTiter-Glo ATP luminescence, 48 h. actives 1.6% (n = 360,000);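 also: NT is the 2HG producing partner of a matched IDH1 knockdown line; 0% = DMSO-treated cells and -100% = media-only wells without cells; nearly all actives have a fitted effect of over 55% in size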
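HT-1080-NT fibrosarcoma cells (2HG-overproducing), 750 cells/well in RPMI with 5% FBS, dosed after 2 h and incubated 48 h at 37C. CellTiter-Glo luminescence normalized to DMSO and no-cell wells; concentration-response curves fitted and classed.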
TDP1 cell noCPT: qHTS for Inhibitors of human tyrosyl-DNA phosphodiesterase 1 (TDP1): qHTS in cells in absence of CPT | actives 15% (n = 420,000) | DT40 Tdp1-/- hTDP1 cells, no CPT, ATP luminescence, 48 h | Potency, µM (highest dose often 46.2 µM), for inactives: at the highest dose activity change, negative = growth inhibition, actives largely listed as inhibitors; also: nearly all actives have a fitted effect of over 55% in size
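Compound effects on proliferation are scored in DT40 Tdp1-/-;hTDP1 cells in the absence of CPT. ATP levels (CellTiter-Glo luminescence) are recorded after a ≥48 hr, 37 °C incubation.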
HT1080 IDH1KD tx: HT-1080 IDH1 knockdown cell toxicity (counter line). HT-1080 IDH1 knockdown viability, ATP luminescence, 48 h. Potency, µM (highest dose often 46.1 µM), inactives show at the top dose activity, negative = toxicity, usual class: cytotoxic. actives 2% (n = 360,000);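 also: 0% = DMSO wells and -100% = cell-free medium wells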
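Assay cells: HT-1080 with IDH1 knockdown, 750 per well, RPMI/5% FBS. Exposure: 48 h at 37 °C following 2 h pre-incubation. Read: CellTiter-Glo luminescence; fitted concentration-response, curve class assigned.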
The depositor's hits bear a star; i = inactive; u = inconclusive; x = not tested or not shown; [ ] = dose if it differs, or a comment. This is a sample that favours compounds with a hit; in the whole collection about 19% have one here. Calls follow the shape of the dose curve; as a rule, active = well fitted curve in the direction sought with a large enough effect; inconclusive = small, poorly fitted or top-dose-only effect, or another doubt; inactive = no such curve, though single readings can be large; an effect the other way counts as inactive or inconclusive. Unless noted, % is scaled to controls: 0 for no effect and ±100 for the full control effect; potency is read from the fitted curve at half-maximal effect.

SMILES	KB-3-1 cytotox	KB-V1 MDR tox	DT40 TDP1 CPT	HT1080NT lethal	TDP1 cell noCPT	HT1080 IDH1KD tx
Cc1cc(C)cc(Nc2cc(C(=O)NC3CCCCC3)c3ccccc3n2)c1	i	i	u	x	u	x
COc1cccc(NC(=O)Cn2c(=O)n(CCCCC(=O)NCc3ccc4c(c3)OCO4)c(=O)c3ccccc32)c1	i	u	u	x	u	x
COc1ccc(NC(=O)CSc2nc3c(c(=O)[nH]2)CN(Cc2ccccc2)CC3)cc1Cl	i	u	u	x	u	x
CCn1c(=O)c2cc(C(=O)NC3CCCCCC3)sc2c2ccccc21	i	i	16.4µM*	x	16.4µM*	x
CCc1nc2cc(NC(=O)C3(C)CCCN(C(C)C)C3)ccc2o1 (stereo unspecified)	i	i	-11.8%	9.8%	1.5%	11.5%
CCS(=O)(=O)N1CCC(C(=O)c2ccc(Cl)cc2)CC1	i	i	20.6µM*	-7.1%	u	u
COCCn1c(=O)c(-c2ccc(Cl)cc2)nc2cncnc21	x	x	-1.3%	x	-22.8%	x
Cc1ccc(CN2CCSc3ccc(C(=O)N4CCN(c5ccccc5)CC4)cc32)cc1	i	i	u	x	-24.3%	x
O=C(NCc1cc(C(F)(F)F)cc(C(F)(F)F)c1)C1CC(c2ccccc2F)=NO1 (stereo unspecified)	i	i	u	0.0%	u	-24.6%
Cc1ccc2c(CC(=O)N(Cc3ccc(N(C)C)cc3)Cc3ccco3)coc2c1C	u	i	16.4µM*	x	18.4µM*	x
COc1ccc(-n2nc(C(=O)NCC(=O)N(C)Cc3ccccc3)c3ccccc3c2=O)c(OC)c1	i	i	-5.8%	-4.6%	u	0.6%
Cc1ccc(-c2nnc3ccc(SCC(=O)NCc4ccco4)nn23)cc1	i	u	u	-15.7%[9.24 µM]	-9.9%	-18.5%
Cc1cccc(Nc2nc(-c3c(C)nc4ccccn34)cs2)c1	u	7.31µM*	13µM*	u	11.2µM*	u
Cc1ccc(CCC(=O)Nc2ccc(Cl)cc2)o1	i	i	-18.2%	u	-4.5%	u
COc1ccc(O)c(/C=N/NC(=O)CSc2nnc(C)n2-c2ccccc2)c1	u	i	16.4µM*	u	18.4µM*	u
COc1ccccc1C(=O)NCCC(=O)Nc1nc2ccccc2[nH]1	i	i	3.4%	-11.1%	u	-5.0%
CC12CCC(=O)C=C1CCC1C2CCC2(C)C1CC1C3C(=O)N(Cc4ccccc4)C(=O)C3CC(=O)C12 (stereo unspecified)	i	i	23.1µM*	4.4%	25.9µM*	11.6%
N#Cc1ccc(C(=O)Nc2cc(-c3ccc(F)cc3)nn2-c2ccccc2)cc1	i	i	14.6µM*	-10.5%	u	-0.4%
Cc1ccc(NC(=O)COc2ccc3oc4c(c3c2)CCCC4)nc1	i	i	u	3.4%	8.2µM*	7.1%
Cc1ccc(C(=O)NC(=S)NCc2ccccc2)cc1Br	i	i	u	10.6%	u	11.9%
COc1cc(CN(C)CCc2ccccc2)ccc1OCc1ccccc1	i	i	u	u	25.9µM*	u
COC(=O)c1cccc(CN2C(=O)C(C)Oc3ccc(C)cc32)c1 (stereo unspecified)	i	i	20.6µM*	-8.3%	20.6µM*	0.0%
CC(=O)Nc1ccc(-n2cc3c(c2-c2ccc(C)cc2)c(=O)n(C)c(=O)n3C)cc1	i	i	u	x	u	x
COc1cc(NC(=O)C2CC(c3ccc(Cl)cc3)=NO2)cc(OC)c1OC (stereo unspecified)	i	i	-25.7%	10.1%	u	-1.2%
COc1cc(OC)c(C=Cc2ccncn2)c(OC)c1	i	i	-6.5%	11.2%	u	0.3%
SMILES	KB-3-1 cytotox	KB-V1 MDR tox	DT40 TDP1 CPT	HT1080NT lethal	TDP1 cell noCPT	HT1080 IDH1KD tx
Cc1ccc(NC(=O)c2cc(=O)c3ccccc3o2)cc1S(=O)(=O)N1CCCCC1	u	9.2µM*	u	-24.1%	20.6µM*	u
O=C(Nc1cccc2c1CCCC2)c1cc(C2CCCCN2C(=O)CCCc2ccccc2)on1 (stereo unspecified)	i	i	16.4µM*	0.0%	u	-2.9%
COC(=O)c1ccc(COC(=O)C2CCN(S(=O)(=O)c3c(C)cc(C)cc3C)CC2)o1	i	i	-1.8%	1.3%	-1.9%	0.9%
CCOC(=O)c1c(C)n(-c2ccc(C)cc2)c2ccc(OCC(O)CNCC3CCCO3)cc12 (stereo unspecified)	u	u	16.4µM*	u	18.4µM*	-26.9%
CSc1ccccc1NC(=O)C1=COCCO1	i	i	-11.1%	16.4%	22.8%	13.8%
COc1ccc2oc(C(=O)N3CCCc4ccccc43)c(C)c2c1	i	i	u	-4.5%	u	1.9%
COc1ccc(Nc2cc(C)c3cc([N+](=O)[O-])ccc3n2)cc1	i	i	u	-1.8%	u	-19.7%
CCOc1cccc(/C=N/NC(=S)Nc2cc(S(=O)(=O)N3CCOCC3)ccc2N2CCOCC2)c1O	u	u	5.8µM*	-17.5%	5.8µM*	u
CCn1c(=O)cc(SCC(=O)Nc2cc(Cl)ccc2OC)c2ccccc21	i	i	u	x	16.4µM*	x
CCOC1=C2CN(S(=O)(=O)c3ccc(C)cc3)C(c3ccc(CC)cc3)CC2n2c(=O)n(-c3ccccc3)c(=O)n2C1 (stereo unspecified)	i	i	-20.0%	-0.7%	-19.4%	2.8%
Nc1ncnc(Nc2ccccc2Oc2ccccc2)n1	i	u	-1.3%	8.0%	-2.6%	9.6%
Cc1ccc(-c2[nH]c3ccccc3c2SCCN)cc1	i	i	u	0.0%	14.6µM*	-0.6%
Cn1c(=O)c2c(nc(SCC(=O)N3CCCCCC3)n2C)n(C)c1=O	i	14.6µM*	2.1%	-0.1%	-5.4%	-12.5%
CCOC(=O)c1ccc(NC(=O)CC2C(=O)N(c3ccc(F)cc3)C(=O)N2Cc2ccc(C)cc2)cc1 (stereo unspecified)	i	i	16.4µM*	x	u	x
COc1cccc(C(=O)C2CCCN(C(=O)c3cccc(C#CC(C)(C)O)c3)C2)c1 (stereo unspecified)	i	i	u	-5.6%	u	-20.8%

Assay outcomes deposited in PubChem by National Center for Advancing Translational Sciences (NCATS).
